# According to PubChem BioAssay:
# Active and inactive are the calls of the source.
# Test system: not listed separately
# Assay: S6 kinase pathway phospho-S6 level changes – cell-based, A549, cytoblot, luminescence, serum-stimulated, primary screen (AID 1158);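 further: serum-stimulated A549 lung adenocarcinoma cells; signal is phosphorylated S6 detected by cytoblot immunostaining with HRP secondary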
# Conditions: 5 h, higher = more signal
row,Structure (SMILES),z-score
1,COC(=O)[C@@]1(Cc2ccc(F)cc2)[C@H]2c3cc(C(=O)N4CCCC4)n(CCc4ccc(O)c(O)c4)c3C[C@H]2CN1C(=O)c1ccccc1,-0.243
2,[N-]=[N+]=NCc1ccccc1[C@H]1OC(c2ccc(OCCCO)cc2)=N[C@@]1(CCS(=O)(=O)c1ccccc1)C(=O)NCC(O)CO (stereo not given in full),0.123
3,C[C@]1(C(=O)NC2CC2)c2ccccc2C(=O)N(Cc2ccccc2)[C@H]1c1ccc(CO)cc1,2.26
4,COC(=O)C(CC#Cc1ccc2c(c1)[C@]1(C(=O)N2)[C@H](c2ccccc2OCCO)N2[C@H](c3ccccc3)[C@H](c3ccccc3)OC(=O)[C@H]2[C@@H]1C(=O)NC[C@H](O)c1ccccc1)C(=O)OC,1.54
5,COCCOC(=O)N1C(=O)[C@@]2(c3cc(C#CCCO)ccc31)[C@H](C(=O)Nc1nc3ccccc3s1)[C@H]1C(=O)O[C@H](c3ccccc3)[C@H](c3ccccc3)N1[C@@H]2c1ccccc1OCCO,-0.331
6,COCCOC(=O)N1C(=O)[C@@]2(c3cc(C#CC4=CCCCC4)ccc31)[C@H](c1ccc(O)cc1)N1[C@H](c3ccccc3)[C@H](c3ccccc3)OC(=O)[C@H]1[C@@H]2C(=O)N1CCN(c2ncccn2)CC1,-0.229
7,C[C@@H]1NC(=O)[C@@]23C(=O)N[C@@H](Cc4ccccc4)C2[C@H](C)[C@@]2(C)O[C@H]2C3/C=C/C/C=C\CNC(=O)[C@@H]2CCCN2C1=O (stereo not given in full),0.0613

# Molecular target: NADPH oxidase 2 (Homo sapiens) (UniProt P04839)
# Sequence (P04839 whole entry, looked up): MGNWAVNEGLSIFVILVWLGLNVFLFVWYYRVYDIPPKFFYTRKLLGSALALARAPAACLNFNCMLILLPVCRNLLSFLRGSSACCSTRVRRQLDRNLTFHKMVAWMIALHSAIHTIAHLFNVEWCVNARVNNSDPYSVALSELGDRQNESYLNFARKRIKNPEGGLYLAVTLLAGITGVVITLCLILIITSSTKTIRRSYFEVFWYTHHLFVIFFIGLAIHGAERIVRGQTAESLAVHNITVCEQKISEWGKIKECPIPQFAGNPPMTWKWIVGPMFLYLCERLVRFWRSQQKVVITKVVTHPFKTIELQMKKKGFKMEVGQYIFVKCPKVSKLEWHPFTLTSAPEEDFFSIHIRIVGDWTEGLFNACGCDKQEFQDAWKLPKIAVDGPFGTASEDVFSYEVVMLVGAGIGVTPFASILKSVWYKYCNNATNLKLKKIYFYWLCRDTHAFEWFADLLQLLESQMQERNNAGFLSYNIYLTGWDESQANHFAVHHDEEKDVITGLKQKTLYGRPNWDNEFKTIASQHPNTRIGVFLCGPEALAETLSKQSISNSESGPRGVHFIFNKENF
# Assay: compounds shifting NOX2 Amplex Red fluorescence – cell-based, HEK293-NOX2, PMA-stimulated, NOX inhibitor project, primary screen (AID 1159); further: test concentration not given here
# Conditions: 45 min, higher = more signal, called active from +8 up or from −8 down
row,Structure (SMILES),z-score
1,OCCCC1=CC(c2ccc(CN3CCCC3)cc2)N(Cc2sc3ccccc3c2Cl)CC1 (stereo not given),-5.42 (inactive)
2,CC(C)C(CO)N1C(=O)[C@@H]2C3C(=O)OCCC/C=C\[C@H]3OC23C=CCN(C(C)(C)C)C(=O)[C@@H]13 (stereo not given in full),1.57 (inactive)
3,O=c1n(-c2ccccc2)c(=O)n2n1CC(COc1ccccc1)=C([C@H](O)CCc1ccccc1)[C@@H]2CO,-0.878 (inactive)
4,CC(C)C(=C=CC[C@H](O)c1cccc(OCCO)c1)C[C@H](O)c1cc(Cl)cc(Cl)c1O,-1.01 (inactive)
5,CC(C)(C)OC(=O)CC[C@]1(C(=O)NCC(O)CO)N=C(c2ccc(OCCCO)cc2)O[C@H]1c1ccccc1 (stereo not given in full),0.246 (inactive)
6,COC(=O)[C@@]1(Cc2ccccc2)[C@H]2c3cc(C(=O)N(C)C)n(CCc4ccc(O)c(OC)c4)c3C[C@H]2CN1C(=O)c1ccccc1,0.0564 (inactive)
7,C=CCNC(=O)[C@@H]1[C@H]2C(=O)O[C@H](c3ccccc3)[C@H](c3ccccc3)N2[C@H](c2ccc(O)cc2)[C@@]12C(=O)N(C(=O)OCCOC)c1ccc(C#CC3(O)CCCCCC3)cc12,-0.00516 (inactive)
8,CCCC[C@@H]1C[C@H]1[C@@H](NC(=O)c1cccs1)c1ccc(C(F)(F)F)cc1,-0.934 (inactive)
9,COCCOC(=O)N1C(=O)[C@@]2(c3cc(C#Cc4ccc(OC)cc4)ccc31)[C@H](c1ccccc1OCCO)N1[C@H](c3ccccc3)[C@H](c3ccccc3)OC(=O)[C@H]1[C@@H]2C(=O)N1CCCCCCC1,-0.126 (inactive)
10,Cc1ccccc1C(O)C1C=CC2C(=O)N(C)C(=O)C2N1N(c1ccccc1)c1ccccc1 (stereo not given),0.888 (inactive)
11,Cc1ccc(S[C@]2(C(=O)NCC(F)(F)F)CC(=O)N(Cc3ccccc3C(F)(F)F)[C@@H]2c2ccc(CO)cc2I)cc1,2.28 (inactive)
12,CC(C)N1C(=O)C[C@@](C(=O)NCCCN(C)C)(c2ccc([N+](=O)[O-])cc2)[C@H]1c1ccc(CO)cc1,0.778 (inactive)
13,CCOc1cc(C(O)C2C=CC3C(=O)N(c4ccccc4)C(=O)C3N2Nc2ccc(C#N)cc2)ccc1O (stereo not given),-2.87 (inactive)
14,CN(C)C(=O)[C@@]1(Cc2ccccc2CN=[N+]=[N-])N=C(c2ccc(OCCCO)cc2)O[C@H]1c1ccccc1CN=[N+]=[N-],-0.379 (inactive)
15,C=CC[C@]1(C(=O)O)COC(c2ccc(OCCCO)cc2)=N1,0.388 (inactive)
16,C=CCC(OC(C)=O)[C@@H]1[C@@H](N(Cc2cccc3ccccc23)C(=O)Cc2ccc(OC)cc2)c2cc(OCCCO)ccc2N1C(=O)c1ccc2ccccc2n1 (stereo not given in full),-1.4 (inactive)
17,CCOC(=O)C[C@H]1[C@H](OC(=O)Cc2ccc3c(c2)OCO3)[C@@H](NC(=O)CC(C)C)c2cc(OCCCO)ccc2N1C(=O)Cc1ccc(OC)cc1,0.163 (inactive)
18,[N-]=[N+]=NCc1ccccc1C[C@@]1(C(=O)NCc2ccccc2)N=C(c2ccc(OCCCO)cc2)O[C@@H]1c1ccccc1N=[N+]=[N-],0.0504 (inactive)
